SMILES strings stand for the structures. The campaign covered roughly 48,000 compounds. About 13,000 (27%) showed an effect of 50% or more. Some of the results follow.

From ChEMBL document CHEMBL3988442, “University of Dundee, Small-Polar-MMV Screening Library” (2021) come the findings set out here.

For this assay, the system named is Wolbachia pipientis. Nature of the assay: Anti-Wolbachia Cell-Based Screen. The class given is functional. The note with it: 5 µM. Details: scale not given: in the data most compounds retested in dose-response had high values.
Consider `COc1cc(-c2cc(C3CCOC3)c(C#N)c(N)n2)ccc1O` (centres undefined), for which the “Percent Effect” value was -3.198%. In the case of `COc1ccc(-c2ccc(C(=O)NCCCC(N)=O)c(F)c2)c(F)c1` it was -2.164%; in that of `CC(C)C(C(=O)N1CCCN(Cc2nccn2C)CC1)N1CCCC1` (centres undefined), 74.16%; in that of `CCc1csc(C2CCCN(C(=O)C3=NN(CC)C(=O)CC3)C2)n1` (centres undefined), 7.447%. In the case of `Cc1nc(Cn2cc(C#N)c(=O)c3ccccc32)no1` it was -5.414%; in that of `COc1ccc2c(c1)CCCN(C(C)C(=O)NC(N)=O)C2` (centres undefined), -1.078%. For `CN(Cc1ccccc1)C(=O)CN1CCCC(Cn2cncn2)C1` (centres undefined), the “Percent Effect” value was 97.22%. On to `CCCc1cc(NCCCC2CCOC2)n2nccc2n1` (centres undefined), for which the “Percent Effect” value is reported as -21.79%. With `CCN(Cc1nccn1C)C(=O)c1ccc(NCc2ccccc2)nc1`, the “Percent Effect” value was -22.31%. Take `Cc1cc(C(=O)N2C[C@@H]3COC[C@]3(CN(C)C)C2)c(C)o1.O=C(O)C(F)(F)F`: the “Percent Effect” value is reported as -9.437%.

With `Cn1ncc(N2CCC(CNC(=O)[C@@H](N)c3ccccc3)CC2)cc1=O`, the “Percent Effect” value is recorded as -13.88%. As for `CCC(=O)N1CCCC(C(=O)NCc2noc(Cc3ccccc3)n2)C1` (centres undefined), the “Percent Effect” value is recorded as 1.423%. Next, `Cc1nc(-n2cnnc2)ccc1-c1cccc2c1CCNC2`: -4.509%; `NC(=O)CCN(C(=O)CSc1ccc(F)cc1)c1ccc(F)cc1`: -8.487%; `FC(F)(F)CCc1ccnc(N[C@H]2CC[C@H](n3cnnc3)CC2)n1`: -3.85%. Consider `Cc1cnc(NCc2csc(C(C)C)n2)nc1-c1cnn(C)c1`, for which the “Percent Effect” value is on record as 93.26%. As for `CN1CCN(Cc2noc(CCc3nc(-c4ccccc4)no3)n2)CC1`, the “Percent Effect” value was found to be 3.84%. Next, `CCn1cc(CN2CCC(c3ccncc3)CC2)cc1C#N`: 18.43%; `OCCNc1nccc(-c2c[nH]nc2-c2cccnc2)n1`: 121.3%; `O=C(Nc1ccccc1)C1CN(CC2CC2)CC12CCOCC2.O=C(O)C(F)(F)F` (centres undefined): -9.303%.

Regarding `CCN(CC)c1nc(C)cc(C(=O)Nc2ccc(Br)cc2)n1`, the “Percent Effect” value stood at 134.8%. As to `CC1(C)CN(S(=O)(=O)N2CCOCC2)CC1c1ccccc1` (centres undefined), the “Percent Effect” value was -33.51%. As for `O=C(Nc1cc(C2CCOCC2)[nH]n1)c1ccc(Cl)cn1`, the “Percent Effect” value is recorded as -26.34%. With `O=C(CCNC(=O)C1=Cc2ccccc2OC1)NCc1ccncc1`, the “Percent Effect” value is recorded as -4.464%. With `OCCN1CCN(Cc2coc(-c3cccc(F)c3)n2)CC1`, the “Percent Effect” value was 105.3%.

Turning to `Cc1ccc(C2CCCN2CC(=O)N(CCC#N)c2ccccc2)cc1` (centres undefined), the “Percent Effect” value is 5.667%.

For the compound `Cc1cnc(C(=O)N2CCCC(c3c(C)c(=O)nc4n3CCC4)C2)cn1.Cl` (centres undefined), the “Percent Effect” value turned out to be 99.49%. Consider `CC(=O)N1CCN(CC(=O)N2CCN(c3cccc(C)c3)CC2)CC1`, for which the “Percent Effect” value is listed as -12.32%. For `O=C(NCc1cccs1)c1nc2c(o1)CN(CC1CC1)C2.O=C(O)C(F)(F)F`, the “Percent Effect” value was -6.948%.
